# Reference: the antibiotic and cytotoxicity screens of Wong et al. (2023)
# Hit rate of the full screen: of about 39,000 compounds, about 1,500 (3.8%) were called active. Only a selection was taken, and actives are over-represented in it overall.
# Tested on: HSkMC (human skeletal muscle cells)
# Assay: cytotoxicity call (relative viability < 0.9)
# Conditions: 10 µM
row,SMILES,cytotoxicity call
1,O=S(=O)(NCC[C@@H]1CC[C@@H](NS(=O)(=O)c2ccccc2Cl)[C@@H](CO)O1)c1ccc(F)cc1,inactive
2,COCC#Cc1cnc2c(c1)C(=O)N([C@H](C)CO)C[C@H](C)[C@H](CN(C)C(=O)Nc1ccc(OC)cc1)O2,inactive
3,C[C@@H]1CCCCO[C@@H](CN(C)C(=O)Cc2ccccc2)[C@H](C)CN([C@@H](C)CO)C(=O)c2cc(NC(=O)C3CCCCC3)ccc2O1,inactive
4,Cc1noc(C)c1S(=O)(=O)N(C)C[C@@H]1Oc2ccc(NS(=O)(=O)c3ccc(Cl)cc3)cc2C(=O)N([C@H](C)CO)C[C@@H]1C,inactive
5,C[C@@H]1CN([C@@H](C)CO)C(=O)c2cc(NC(=O)c3ccccc3)ccc2O[C@@H](C)CCCCO[C@H]1CN(C)C(=O)c1ccccc1,inactive
6,C[C@@H]1CCCCO[C@H](CN(C)Cc2ccc(Cl)c(Cl)c2)[C@H](C)CN([C@@H](C)CO)C(=O)c2cc(NS(=O)(=O)c3ccccc3)ccc2O1,active
7,CCCCC(CC)CN1CN(CC(CC)CCCC)CC(C)(N)C1 (configuration not stated),active
8,Cn1cnc(S(=O)(=O)N2C[C@H](O)COC[C@@H]3O[C@@H](CC(=O)NCc4cccc(F)c4)CC[C@H]32)c1,inactive
9,CN1C(=O)c2cc(NC(=O)C3CCOCC3)ccc2OC[C@@H]2O[C@H](CC(=O)NCc3ccccc3F)CC[C@@H]21,inactive
10,C[C@@H]1CN([C@H](C)CO)C(=O)c2cc(NC(=O)NC3CCCCC3)ccc2O[C@H]1CN(C)Cc1ccc(Oc2ccccc2)cc1,inactive
11,C[C@@H]1CCCCO[C@@H](CN(C)Cc2ccc(Cl)c(Cl)c2)[C@H](C)CN([C@@H](C)CO)C(=O)c2cc(NS(=O)(=O)c3ccc(F)cc3)ccc2O1,active
12,C[C@@H]1CN([C@H](C)CO)C(=O)Cc2cc(NS(=O)(=O)c3ccc(Cl)cc3)ccc2O[C@@H]1CN(C)Cc1ccc(Cl)c(Cl)c1,active
13,C[C@@H]1CCCCO[C@@H](CN(C)CC2CCCCC2)[C@@H](C)CN([C@H](C)CO)C(=O)c2cc(NC(=O)NC3CCCCC3)ccc2O1,inactive
14,Cn1cnc(CCNC(=O)C[C@H]2CC[C@@H]3[C@H](COC[C@H](O)CN3C(=O)Nc3ccc(Cl)cc3)O2)c1,inactive
15,C[C@@H]1CCCCO[C@H](CN(C)C(=O)Nc2ccccc2)[C@@H](C)CN([C@H](C)CO)C(=O)c2cc(NC(=O)Nc3ccc(F)cc3)ccc2O1,inactive
16,COc1ccc(S(=O)(=O)N(C)C[C@@H]2Oc3ncc(C#CC(C)(C)O)cc3C(=O)N([C@H](C)CO)C[C@@H]2C)cc1,inactive
17,COc1ccc(S(=O)(=O)Nc2ccc3c(c2)C(=O)N([C@@H](C)CO)C[C@H](C)[C@@H](CN(C)C(=O)Nc2ccc(F)cc2)OCCCC[C@H](C)O3)cc1,inactive
18,Cn1nc(-c2ccccn2)nc2c(=O)n(C)c(=O)nc1-2,active
19,Cc1noc(C)c1NC(=O)N(C)C[C@H]1Oc2ccc(NC(=O)CCCN(C)C)cc2C(=O)N([C@@H](C)CO)C[C@@H]1C,inactive

row,SMILES,cytotoxicity call
1,COc1cc(C(=O)NCCCN2CCCN(CCCNC(=O)c3cc(OC)c(OC)c(OC)c3)CC2)cc(OC)c1OC,inactive
2,C[C@H]1CCCCO[C@@H](CN(C)C(=O)Nc2ccc(C(F)(F)F)cc2)[C@@H](C)CN([C@@H](C)CO)C(=O)c2cc(NS(=O)(=O)c3ccc(Cl)cc3)ccc2O1,inactive
3,C[C@@H]1CCCCO[C@@H](CN(C)C(=O)Cc2ccccc2)[C@H](C)CN([C@@H](C)CO)C(=O)c2cc(NC(=O)CCC(F)(F)F)ccc2O1,inactive
4,C[C@H]1CN([C@@H](C)CO)C(=O)Cc2cc(NS(=O)(=O)c3cn(C)cn3)ccc2O[C@H]1CN(C)S(=O)(=O)c1ccc(Cl)cc1,inactive
5,Cc1noc(C)c1S(=O)(=O)Nc1ccc2c(c1)C(=O)N([C@@H](C)CO)C[C@@H](C)[C@H](CN(C)C(=O)Nc1ccc(C(F)(F)F)cc1)OCCCC[C@H](C)O2,inactive
6,COc1ccc(S(=O)(=O)Nc2ccc3c(c2)C(=O)N([C@@H](C)CO)C[C@H](C)[C@@H](CN(C)Cc2ccc(C(F)(F)F)cc2)OCCCC[C@@H](C)O3)cc1,inactive
7,Cc1cc(C)c2c(c1)[C@@H](N(Cc1cc(C(F)(F)F)cc(C(F)(F)F)c1)c1nnn(C)n1)CCCN2C[C@H]1CC[C@H](C(=O)O)CC1,active
8,COc1cccc(S(=O)(=O)N[C@@H]2C=C[C@@H](CC(=O)NC3CCC3)O[C@H]2CO)c1,inactive
9,C=CC(C)(O)CCC=C(C)C (configuration not stated),inactive
10,Cc1ccc(S(=O)(=O)N(C)C[C@@H]2OCCCC[C@@H](C)Oc3ccc(NC(=O)CCC(F)(F)F)cc3C(=O)N([C@@H](C)CO)C[C@H]2C)cc1,inactive
11,Cc1cc2c(cc1C)N[C@@H](CC(N)=O)C(=O)N2,inactive
12,COCCOC(=O)N1C(=O)[C@@]2(c3cc(C#Cc4ccc(OC)cc4)ccc31)[C@H](C(=O)N1CCc3cc(OC)c(OC)cc3C1)[C@H]1C(=O)O[C@H](c3ccccc3)[C@H](c3ccccc3)N1[C@@H]2c1ccc(OCCO)cc1,inactive
13,C[C@@H]1CN([C@H](C)CO)C(=O)c2cc(C#CCN(C)C)cnc2O[C@H]1CN(C)Cc1ccc(C(=O)O)cc1,inactive
14,COc1ccc(NC(=O)N(C)C[C@H]2Oc3ccc(NS(=O)(=O)c4c(C)noc4C)cc3C(=O)N([C@H](C)CO)C[C@H]2C)cc1,inactive
15,CO[C@@H]1[C@H](O[P@@](=O)(S)OC[C@H]2O[C@@H](n3cnc4c(N)ncnc43)C[C@@H]2O)[C@@H](CO)O[C@H]1n1ccc(=O)[nH]c1=O,active
16,CC(C)NC(=O)Nc1cccc2c1O[C@@H](CN(C)Cc1ccc3c(c1)OCO3)[C@@H](C)CN([C@H](C)CO)C2=O,inactive
17,C[C@@H]1O[C@@H](O[C@@H]2CC[C@@]3(C)[C@@H](CC[C@]4(C)[C@@H]3CC=C3[C@@H]5CC(C)(C)CC[C@]5(C(=O)O[C@@H]5O[C@H](CO[C@@H]6O[C@H](CO)[C@@H](O)[C@H](O)[C@H]6O)[C@@H](O)[C@H](O)[C@H]5O)CC[C@]34C)[C@]2(C)CO)[C@H](O)[C@H](O[C@@H]2OC[C@@H](O)[C@H](O)[C@H]2O)[C@H]1O,inactive
18,C=CCOC(=O)[C@H]1[C@@H]2C(=O)O[C@@H](c3ccccc3)[C@@H](c3ccccc3)N2[C@@H](c2ccc(OCCOC(=O)[C@H]3C[C@H]4C(=O)N[C@@H](Cc5ccccc5)C(=O)N4[C@H]3c3cccc(OCCO)c3)cc2)[C@]12C(=O)Nc1ccccc12,inactive
